Reference: the supplement of paper PMC10849652
The full data set covers some 7,900 targets. This sample favours those with a hit. About 0.6% of all pairs of compound and target were hits.

Key:
Test in all cases: log2 fold change, soluble protein after heating vs DMSO (PISA); higher = thermal stabilisation; K562 cells, 10 uM, 30 min; active = over 0.2 and 3.5 SD of the protein, either way, in both replicates (recomputed)
[1] = compound: CS(=O)(=O)c1ccc(-c2cnc(N)c(C(=O)Nc3ccccc3)n2)cc1
Summary of the method: (§1)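 Aliquots of K562 cells (2×10^6 cells/mL) treated with 10 μM compound for 30 min were heated for 3 min over 48°C-58°C. After pooling and extraction in PBS with 0.5% NP-40 at 4°C, soluble protein from a 21,000xg, 90 min spin was quantified by TMTpro 16plex LC-MS/MS with channel sums equalised. Thermal stability is expressed against control samples, from duplicates, as a log2 fold change.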

crizotinib = compound: C[C@@H](Oc1cc(-c2cnn(C3CCNCC3)c2)cnc1N)c1c(Cl)ccc(F)c1Cl [crizotinib]
Summary of the method: as §1

[2] = compound: C[C@@H]1COCCN1C2=NC(=NC(=C2)C3(CC3)S(=O)(=O)C)C4=C5C=CNC5=CC=C4
Summary of the method: as §1

[3] = compound: C[C@H](C1=CC=C(C=C1)C(=O)NC2=C3C=CNC3=NC=C2)N
Summary of the method: as §1

duvelisib = compound: C[C@H](Nc1ncnc2nc[nH]c12)c1cc2cccc(Cl)c2c(=O)n1-c1ccccc1 [duvelisib]
Summary of the method: as §1

gandotinib = compound: Cc1cc(Nc2cc(CN3CCOCC3)c3nc(C)c(Cc4ccc(Cl)cc4F)n3n2)n[nH]1 [gandotinib]
Summary of the method: as §1

tozasertib = compound: Cc1cc(Nc2cc(N3CCN(C)CC3)nc(Sc3ccc(NC(=O)C4CC4)cc3)n2)n[nH]1 [tozasertib]
Summary of the method: as §1

[4] = compound: Cc1cc(SCc2sc(-c3ccc(C(F)(F)F)cc3)nc2C)ccc1OCC(=O)O
Summary of the method: as §1

doramapimod = compound: Cc1ccc(-n2nc(C(C)(C)C)cc2NC(=O)Nc2ccc(OCCN3CCOCC3)c3ccccc23)cc1 [doramapimod]
Summary of the method: as §1

ispinesib = compound: Cc1ccc(C(=O)N(CCCN)[C@@H](c2nc3cc(Cl)ccc3c(=O)n2Cc2ccccc2)C(C)C)cc1 [ispinesib]
Summary of the method: as §1

bafetinib = compound: Cc1ccc(NC(=O)c2ccc(CN3CC[C@H](N(C)C)C3)c(C(F)(F)F)c2)cc1Nc1nccc(-c2cncnc2)n1 [bafetinib]
Summary of the method: as §1

[5] = compound: Cc1cccc(CC(=O)N2CCc3c2ccc(-c2cn(C)c4ncnc(N)c24)c3F)n1
Summary of the method: as §1

nilotinib = compound: Cc1cn(-c2cc(NC(=O)c3ccc(C)c(Nc4nccc(-c5cccnc5)n4)c3)cc(C(F)(F)F)c2)cn1 [nilotinib]
Summary of the method: as §1

[6] = compound: Cc1nc(Nc2n[nH]c3c2CN(C(=O)N[C@H](CN(C)C)c2ccccc2)C3(C)C)c2sccc2n1
Summary of the method: as §1

dasatinib = compound: Cc1nc(Nc2ncc(C(=O)Nc3c(C)cccc3Cl)s2)cc(N2CCN(CCO)CC2)n1 [dasatinib]
Summary of the method: as §1

[7] = compound: Cc1ncc(-c2ccnc(Nc3ccc(S(C)(=O)=O)cc3)n2)n1C(C)C
Summary of the method: as §1

[8] = compound: Cn1cc(-c2ccc3c(c2)CCN3C(=O)Cc2cccc(C(F)(F)F)c2)c2c(N)ncnc21
Summary of the method: as §1

[9] = compound: Cn1cc(-c2ccc3nnc(C(F)(F)c4ccc5ncccc5c4)n3n2)cn1
Summary of the method: as §1

tipifarnib = compound: Cn1cncc1[C@@](N)(c1ccc(Cl)cc1)c1ccc2c(c1)c(-c1cccc(Cl)c1)cc(=O)n2C [tipifarnib]
Summary of the method: as §1

mubritinib = compound: FC(F)(F)c1ccc(/C=C/c2nc(COc3ccc(CCCCn4ccnn4)cc3)co2)cc1 [mubritinib]
Summary of the method: as §1

Measured: log2 fold change

RSRC2 (UniProt Q7L4I2)
active: [6] -2.11
inactive: [1] 0.02 | crizotinib 0.022 | [2] -0.018 | [3] -0.095 | duvelisib 0.002 | gandotinib 0.052 | tozasertib -0.058 | [4] -0.039 | doramapimod -0.022 | ispinesib 0.087 | bafetinib -0.091 | [5] -0.091 | nilotinib 0 | dasatinib 0.002 | [7] -0.028 | [8] -0.007 | [9] -0.056 | tipifarnib 0.012 | mubritinib 0.02

RFC3 (UniProt P40938)
Chain of UniProt P40938 (P40938 whole entry, looked up): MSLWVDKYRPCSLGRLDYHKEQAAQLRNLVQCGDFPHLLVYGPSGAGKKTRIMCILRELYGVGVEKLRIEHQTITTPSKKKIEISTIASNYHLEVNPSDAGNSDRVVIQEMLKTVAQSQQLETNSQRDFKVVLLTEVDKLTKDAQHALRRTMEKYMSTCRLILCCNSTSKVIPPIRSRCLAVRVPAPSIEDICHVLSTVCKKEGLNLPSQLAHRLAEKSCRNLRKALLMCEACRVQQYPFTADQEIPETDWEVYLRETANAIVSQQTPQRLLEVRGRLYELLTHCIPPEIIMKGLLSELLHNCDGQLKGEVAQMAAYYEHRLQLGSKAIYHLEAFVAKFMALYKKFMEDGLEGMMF
inactive: [1] 0.029 | crizotinib 0.016 | [2] 0.163 | [3] 0.071 | duvelisib 0.032 | gandotinib -0.042 | tozasertib -0.004 | [4] 0.061 | doramapimod -0.005 | ispinesib 0.067 | bafetinib -0.035 | [5] 0.049 | nilotinib -0.016 | [6] -0.017 | dasatinib -0.032 | [7] -0.011 | [8] 0.053 | [9] -0.01 | tipifarnib -0.051 | mubritinib 0.045

SEH1L isoform 1 (UniProt Q96EE3)
inactive: [1] -0.03 | crizotinib 0.04 | [2] -0.008 | [3] -0.028 | duvelisib 0.016 | gandotinib -0.069 | tozasertib 0.011 | [4] 0.01 | doramapimod 0.011 | ispinesib 0.054 | bafetinib -0.083 | [5] 0.051 | nilotinib 0.012 | [6] -0.081 | dasatinib -0.008 | [7] -0.028 | [8] 0.015 | [9] -0.037 | tipifarnib -0.11 | mubritinib 0.031

RBM27 (UniProt Q9P2N5)
Chain of UniProt Q9P2N5 (Q9P2N5 whole entry, looked up): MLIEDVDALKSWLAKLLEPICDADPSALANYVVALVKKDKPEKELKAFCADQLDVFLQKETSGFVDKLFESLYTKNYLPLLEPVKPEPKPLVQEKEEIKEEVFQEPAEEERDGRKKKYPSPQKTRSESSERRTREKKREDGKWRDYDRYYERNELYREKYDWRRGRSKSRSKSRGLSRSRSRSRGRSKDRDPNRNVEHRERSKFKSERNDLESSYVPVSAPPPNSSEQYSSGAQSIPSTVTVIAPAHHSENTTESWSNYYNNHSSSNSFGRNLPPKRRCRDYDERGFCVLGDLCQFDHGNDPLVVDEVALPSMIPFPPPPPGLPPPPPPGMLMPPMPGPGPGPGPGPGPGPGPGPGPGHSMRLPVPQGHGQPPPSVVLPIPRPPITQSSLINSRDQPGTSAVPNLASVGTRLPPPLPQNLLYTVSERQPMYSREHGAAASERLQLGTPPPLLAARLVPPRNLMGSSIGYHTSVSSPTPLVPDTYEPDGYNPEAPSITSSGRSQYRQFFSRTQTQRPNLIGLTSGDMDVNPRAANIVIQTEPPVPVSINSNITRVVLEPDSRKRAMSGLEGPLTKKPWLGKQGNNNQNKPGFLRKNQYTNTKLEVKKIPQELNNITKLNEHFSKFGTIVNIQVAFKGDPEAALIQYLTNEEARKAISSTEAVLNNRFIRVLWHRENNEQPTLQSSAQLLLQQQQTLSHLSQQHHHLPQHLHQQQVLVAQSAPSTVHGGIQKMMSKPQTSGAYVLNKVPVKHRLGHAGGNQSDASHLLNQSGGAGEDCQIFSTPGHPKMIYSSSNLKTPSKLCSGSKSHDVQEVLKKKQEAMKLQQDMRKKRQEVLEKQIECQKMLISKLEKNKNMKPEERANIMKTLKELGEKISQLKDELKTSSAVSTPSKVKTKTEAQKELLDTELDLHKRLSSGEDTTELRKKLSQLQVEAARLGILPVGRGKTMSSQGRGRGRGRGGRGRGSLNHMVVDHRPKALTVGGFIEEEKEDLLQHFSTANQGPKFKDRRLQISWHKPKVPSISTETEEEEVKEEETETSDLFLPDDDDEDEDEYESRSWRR
active: [6] -0.91
inactive: [1] 0.006 | crizotinib 0.021 | [2] 0.026 | [3] -0.174 | duvelisib 0.001 | gandotinib -0.019 | tozasertib 0.027 | [4] 0.09 | doramapimod -0.035 | ispinesib -0.122 | bafetinib 0.007 | [5] 0.078 | nilotinib 0.019 | dasatinib -0.07 | [7] -0.07 | [8] 0.053 | [9] 0.041 | tipifarnib -0.005 | mubritinib 0.023

RPS5 (UniProt P46782)
inactive: [1] -0.081 | crizotinib 0 | [2] -0.255 | [3] 0.176 | duvelisib -0.081 | gandotinib 0.108 | tozasertib 0.029 | [4] 0.017 | doramapimod 0.069 | ispinesib -0.073 | bafetinib 0.2 | [5] 0.002 | nilotinib 0.046 | [6] 0.178 | dasatinib 0.069 | [7] -0.035 | [8] -0.122 | [9] -0.08 | tipifarnib 0.042 | mubritinib 0.007

RPRD1B (UniProt Q9NQG5)
Chain of UniProt Q9NQG5 (Q9NQG5 whole entry, looked up): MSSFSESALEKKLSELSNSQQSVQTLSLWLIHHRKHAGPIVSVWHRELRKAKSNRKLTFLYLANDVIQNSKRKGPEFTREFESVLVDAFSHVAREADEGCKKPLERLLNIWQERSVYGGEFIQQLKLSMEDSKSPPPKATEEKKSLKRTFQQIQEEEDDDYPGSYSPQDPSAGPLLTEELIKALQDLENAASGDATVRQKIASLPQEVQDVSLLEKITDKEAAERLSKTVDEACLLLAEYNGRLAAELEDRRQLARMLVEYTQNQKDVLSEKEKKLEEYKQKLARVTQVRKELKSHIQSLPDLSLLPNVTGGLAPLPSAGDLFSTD
inactive: [1] -0.104 | crizotinib 0.072 | [2] 0.062 | [3] -0.042 | duvelisib 0.078 | gandotinib -0.227 | tozasertib 0.023 | [4] 0.062 | doramapimod -0.044 | ispinesib 0.039 | bafetinib -0.036 | [5] 0.04 | nilotinib -0.036 | [6] -0.072 | dasatinib -0.099 | [7] -0.024 | [8] -0.021 | [9] -0.035 | tipifarnib -0.039 | mubritinib 0.032

SEC24A (UniProt O95486)
Chain of UniProt O95486 (O95486 whole entry, looked up): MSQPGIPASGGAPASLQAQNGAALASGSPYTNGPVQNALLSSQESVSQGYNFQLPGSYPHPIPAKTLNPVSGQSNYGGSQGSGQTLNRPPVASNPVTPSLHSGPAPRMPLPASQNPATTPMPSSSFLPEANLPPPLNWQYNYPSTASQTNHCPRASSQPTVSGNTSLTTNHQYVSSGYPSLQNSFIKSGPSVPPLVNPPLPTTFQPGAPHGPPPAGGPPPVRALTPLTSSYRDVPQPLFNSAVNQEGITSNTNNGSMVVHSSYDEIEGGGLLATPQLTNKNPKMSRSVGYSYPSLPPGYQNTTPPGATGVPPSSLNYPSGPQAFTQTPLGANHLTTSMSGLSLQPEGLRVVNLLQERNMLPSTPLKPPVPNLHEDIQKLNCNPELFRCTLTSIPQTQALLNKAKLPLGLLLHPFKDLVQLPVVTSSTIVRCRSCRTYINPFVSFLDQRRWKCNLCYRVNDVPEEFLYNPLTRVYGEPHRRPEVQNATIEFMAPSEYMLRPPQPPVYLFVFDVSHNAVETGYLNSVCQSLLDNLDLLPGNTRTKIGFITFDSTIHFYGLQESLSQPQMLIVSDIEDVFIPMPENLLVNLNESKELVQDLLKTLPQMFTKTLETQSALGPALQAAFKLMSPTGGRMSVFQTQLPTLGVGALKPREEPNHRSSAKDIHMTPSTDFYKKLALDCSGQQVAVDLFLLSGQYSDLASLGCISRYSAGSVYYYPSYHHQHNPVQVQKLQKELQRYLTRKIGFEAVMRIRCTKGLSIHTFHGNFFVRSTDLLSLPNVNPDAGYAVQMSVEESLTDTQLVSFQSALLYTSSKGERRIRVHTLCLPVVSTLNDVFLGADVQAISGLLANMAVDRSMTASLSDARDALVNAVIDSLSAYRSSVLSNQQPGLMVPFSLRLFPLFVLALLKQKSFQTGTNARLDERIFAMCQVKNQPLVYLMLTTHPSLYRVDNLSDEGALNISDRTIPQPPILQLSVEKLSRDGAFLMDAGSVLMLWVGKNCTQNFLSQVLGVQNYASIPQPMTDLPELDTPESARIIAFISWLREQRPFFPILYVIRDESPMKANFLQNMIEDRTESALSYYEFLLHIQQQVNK
inactive: [1] 0.002 | crizotinib -0.001 | [2] 0.075 | [3] 0.001 | duvelisib 0.038 | gandotinib -0.148 | tozasertib 0.018 | [4] 0.084 | doramapimod -0.029 | ispinesib 0.017 | bafetinib -0.018 | [5] 0.041 | nilotinib -0.126 | [6] 0.021 | dasatinib -0.121 | [7] -0.012 | [8] 0.008 | [9] 0.016 | tipifarnib -0.005 | mubritinib 0.017

RTN4IP1 (UniProt Q8WWV3)
Chain of UniProt Q8WWV3 (Q8WWV3 whole entry, looked up): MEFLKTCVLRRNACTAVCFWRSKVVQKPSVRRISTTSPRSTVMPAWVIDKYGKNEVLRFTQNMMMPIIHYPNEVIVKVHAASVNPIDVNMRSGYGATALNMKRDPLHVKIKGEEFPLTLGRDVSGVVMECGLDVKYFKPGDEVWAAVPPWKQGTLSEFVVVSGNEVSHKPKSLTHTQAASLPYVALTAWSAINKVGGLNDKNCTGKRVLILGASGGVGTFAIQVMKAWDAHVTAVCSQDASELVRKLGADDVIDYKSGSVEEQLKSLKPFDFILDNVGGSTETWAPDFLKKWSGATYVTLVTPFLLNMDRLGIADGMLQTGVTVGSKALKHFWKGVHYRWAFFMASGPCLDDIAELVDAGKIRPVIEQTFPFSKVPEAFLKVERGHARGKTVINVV
inactive: [1] 0.015 | crizotinib -0.084 | [2] 0.064 | [3] -0.045 | duvelisib 0.276 | gandotinib 0.117 | tozasertib -0.108 | [4] 0.225 | doramapimod 0.041 | ispinesib -0.137 | bafetinib -0.178 | [5] -0.07 | nilotinib 0.171 | [6] -0.194 | dasatinib 0.189 | [7] -0.008 | [8] 0.121 | [9] 0.168 | tipifarnib 0.041 | mubritinib 0.122

RAB3GAP2 (UniProt Q9H2M9)
Chain of UniProt Q9H2M9 (Q9H2M9 whole entry, looked up): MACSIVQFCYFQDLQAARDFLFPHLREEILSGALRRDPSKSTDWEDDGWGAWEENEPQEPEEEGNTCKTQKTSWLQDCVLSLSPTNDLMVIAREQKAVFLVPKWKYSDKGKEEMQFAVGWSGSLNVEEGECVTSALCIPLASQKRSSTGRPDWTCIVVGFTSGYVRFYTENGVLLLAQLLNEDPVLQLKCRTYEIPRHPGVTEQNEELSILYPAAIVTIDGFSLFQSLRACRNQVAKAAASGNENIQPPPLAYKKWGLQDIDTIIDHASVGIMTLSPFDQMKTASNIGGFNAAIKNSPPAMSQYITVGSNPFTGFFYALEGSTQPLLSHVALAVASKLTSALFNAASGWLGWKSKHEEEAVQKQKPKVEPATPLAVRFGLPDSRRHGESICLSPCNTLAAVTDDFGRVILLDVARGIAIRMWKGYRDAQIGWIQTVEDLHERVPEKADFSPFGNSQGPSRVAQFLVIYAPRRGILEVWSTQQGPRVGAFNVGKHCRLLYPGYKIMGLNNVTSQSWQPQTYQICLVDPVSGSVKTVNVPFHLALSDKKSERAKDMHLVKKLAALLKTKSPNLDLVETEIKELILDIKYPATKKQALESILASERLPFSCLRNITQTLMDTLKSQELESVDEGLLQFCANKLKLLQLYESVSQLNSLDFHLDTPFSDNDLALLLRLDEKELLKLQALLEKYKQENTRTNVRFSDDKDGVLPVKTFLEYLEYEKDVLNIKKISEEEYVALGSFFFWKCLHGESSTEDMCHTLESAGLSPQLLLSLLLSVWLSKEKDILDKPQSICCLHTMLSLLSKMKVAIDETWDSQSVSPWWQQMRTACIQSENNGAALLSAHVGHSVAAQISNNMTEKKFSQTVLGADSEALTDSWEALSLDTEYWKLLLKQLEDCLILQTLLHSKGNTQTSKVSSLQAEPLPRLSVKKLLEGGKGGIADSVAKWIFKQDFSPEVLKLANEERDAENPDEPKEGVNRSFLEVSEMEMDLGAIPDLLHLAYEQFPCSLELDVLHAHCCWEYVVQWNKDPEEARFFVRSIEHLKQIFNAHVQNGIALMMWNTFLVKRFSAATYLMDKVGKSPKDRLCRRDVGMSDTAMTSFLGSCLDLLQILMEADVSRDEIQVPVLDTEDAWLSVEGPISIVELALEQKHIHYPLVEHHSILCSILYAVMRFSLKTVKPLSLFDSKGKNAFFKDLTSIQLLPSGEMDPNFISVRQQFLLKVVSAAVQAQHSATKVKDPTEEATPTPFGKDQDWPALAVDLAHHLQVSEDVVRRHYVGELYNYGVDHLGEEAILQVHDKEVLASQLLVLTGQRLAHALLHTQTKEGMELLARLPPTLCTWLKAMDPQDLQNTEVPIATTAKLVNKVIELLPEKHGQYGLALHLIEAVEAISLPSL
inactive: [1] 0.019 | crizotinib -0.064 | [2] -0.024 | [3] 0.213 | duvelisib -0.046 | gandotinib 0.003 | tozasertib 0.048 | [4] 0.119 | doramapimod 0.046 | ispinesib -0.097 | bafetinib 0.059 | [5] 0.091 | nilotinib -0.026 | [6] -0.088 | dasatinib -0.14 | [7] 0.006 | [8] -0.077 | [9] -0.029 | tipifarnib -0.046 | mubritinib -0.087

RRP12 (UniProt Q5JTH9)
inactive: [1] -0.056 | crizotinib -0.074 | [2] -0.242 | duvelisib -0.014 | gandotinib 0.074 | tozasertib -0.092 | [4] 0.053 | doramapimod 0.203 | ispinesib -0.172 | bafetinib 0.01 | [5] -0.036 | nilotinib -0.082 | [6] 0.088 | dasatinib -0.028 | [7] 0.184 | [8] -0.136 | [9] -0.123 | tipifarnib -0.035 | mubritinib -0.096
active: [3] 0.811

RAB33B (UniProt Q9H082)
Chain of UniProt Q9H082 (Q9H082 whole entry, looked up): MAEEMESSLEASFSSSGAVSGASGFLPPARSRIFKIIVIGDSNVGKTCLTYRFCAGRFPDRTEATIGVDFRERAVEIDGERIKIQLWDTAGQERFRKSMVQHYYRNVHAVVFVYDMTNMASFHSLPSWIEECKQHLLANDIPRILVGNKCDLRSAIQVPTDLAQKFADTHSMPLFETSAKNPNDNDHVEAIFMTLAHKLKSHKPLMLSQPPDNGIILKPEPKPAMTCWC
inactive: [1] 0.007 | crizotinib 0.106 | [2] 0.064 | [3] -0.037 | duvelisib 0.058 | gandotinib -0.095 | tozasertib -0.032 | [4] -0.038 | doramapimod -0.021 | ispinesib -0.065 | bafetinib -0.01 | [5] 0.012 | nilotinib 0.01 | [6] 0.018 | dasatinib -0.058 | [7] 0.022 | [8] 0 | [9] 0.151 | tipifarnib 0.024 | mubritinib -0.01
